Screening data from PubChem BioAssay.
PABP FP inh: blocks human PABP binding to poly(A) RNA; P11940; fluorescence polarization; calls only at 35 µM; actives 1% (n = 290,000);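 also: calls also rest on retests at 20 µM and on dose response follow-up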
MEX-5 binding: C. elegans MEX-5 TCR-2 RNA binding activity; Q9XUB2; MEX-5/FITC-TCR2 RNA binding, fluorescence polarization; active compounds read low; activity score (negative = inhibition of binding), % at 10 µM; actives 0.38% (n = 300,000); AID 1832;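 active = inhibition past about -25% in most replicates, and total fluorescence under double the plate's negative control median, limit read from the data; inconclusive = replicates evenly split on the limit, or fluorescence at least double controls; inactive = too little inhibition in most replicates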;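 also: 0% = DMSO and -100% = 5 µM competing unlabeled TCR2 RNA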
eIF4H FP inh: inhibitors of RNA binding by human eIF4H; actives 0.94% (n = 290,000); AID 2012; eIF4H fluorescence polarization binding assay; inhibition, % at 35 µM; Q15056;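 also: calls also rest on retests at 20 µM and on dose response follow-up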
EBV gp42 inh: blocks Epstein-Barr virus glycoprotein 42 binding; AID 1085; Fluorescence polarization binding assay, mP read-out; actives 0.42% (n = 220,000); inhibition, % (tested at 21.74 µM); Q1HVG2; in the data active = inhibition above about 50%
Target sequence (Q1HVG2 whole entry, looked up): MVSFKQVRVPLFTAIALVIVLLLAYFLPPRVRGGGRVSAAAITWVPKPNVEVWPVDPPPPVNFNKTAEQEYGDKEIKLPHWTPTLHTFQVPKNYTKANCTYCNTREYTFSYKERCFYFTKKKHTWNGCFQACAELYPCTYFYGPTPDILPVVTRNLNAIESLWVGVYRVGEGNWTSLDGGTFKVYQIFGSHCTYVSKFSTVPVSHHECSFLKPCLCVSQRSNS
MLLE-PAM2 inh: inhibitors of microRNA-mediated deadenylation, human PABP1 MLLE binding; GST-MLLE / FITC-PAM2 fluorescence polarization; inhibition, % at 20 µM; actives 0.36% (n = 360,000); AID 588489; in the data active = inhibition above about 35%, passing the limit was not always enough;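 also: plate controls were DMSO wells with GST-MLLE for no effect and wells lacking GST-MLLE protein for full effect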
* marks the source's active call; other numbers are inactive results; i = inactive; ? = inconclusive; / = no result given; + = active, no number. Rows were chosen to be rich in hits. Some 1.8% of all compounds tested hit in one or more screens of this group. Unless noted, no rule for the calls is given here.

SMILES	PABP FP inh	MEX-5 binding	eIF4H FP inh	EBV gp42 inh	MLLE-PAM2 inh
Cn1c(=O)oc2cc(S(=O)(=O)NCc3ccco3)ccc21	i	-1.1	1.8	-1.7	9.0
CCOc1ccc(N=C2NC(=O)S/C2=C\c2ccc(Cl)cc2)cc1	i	-2.5	19.4	-13.6	-17.2
C#CCN(C[C@@H]1[C@@H](OC(=O)NCc2ccccc2)[C@@H](OC(=O)NCc2ccccc2)CN(C(=O)OC(C)C)N1C(=O)OC(C)C)S(=O)(=O)c1ccc(C)cc1	/	/	/	/	-7.5
Nc1ncnc2c1ncn2[C@@H]1O[C@H](C(=O)NCc2ccc(OC(F)(F)F)cc2)[C@@H](O)[C@H]1O	/	/	/	/	-12.1
O=C(Nc1ccc2c(c1)nc1n2CCSC1)c1ccco1	i	0.0	71.8*	18.1	12.1
Cc1ccc2nc3c(cc(C(=O)NCc4ccco4)c(=N)n3C3CCCC3)c(=O)n2c1	?	-11.9	?	/	15.1
O=C1OC(Nc2ncccn2)c2ccccc21 (stereo not drawn)	i	1.1	-10.5	-4.6	7.0
O=C(NCC1CCN(c2ccc(S(=O)(=O)N3CCOCC3)cc2)CC1)c1cccc(Cl)c1	i	2.7	11.2	-23.0	-4.0
CCOC(=O)c1c(=O)n(O)c2ccc(OC)cc2[n+]1[O-]	?	-21.8	?	69.3*	127.0
CCc1nc2c(OCC(=O)C(C)(C)C)cccn2c1N(C=O)Cc1ccccc1	/	/	/	/	-9.5
CC1(C)S/C(=N/N=C/c2ccco2)NC1=O	+	-1.3	?	-14.0	-21.1
Cc1cc(C=O)sc1[B-](F)(F)F	/	/	/	/	10.7
CC1=C(C(=O)N(C)C)CC(CC(=O)NCCN2CCOCC2)C(=O)N1CCCN1CCCC1=O (stereo not drawn)	/	/	/	/	-2.0
Cn1cc(/C=N\O)nc2c(=O)n(-c3ccccc3)c(=O)nc1-2	i	-14.2	98.8	-15.5	37.5*
Cc1cc2cc(CN3C(=O)c4ccccc4C3=O)ccc2n1C	i	0.2	94.0	-7.4	48.4*
COc1ccc(NC(=S)N/N=C/c2ccc(F)cc2)cc1OC	i	-2.3	-6.3	-7.6	45.2*
Cc1ccc(CNC(=O)CSc2nccn(-c3ccc(C)c(F)c3)c2=O)cc1	/	-3.4	/	/	40.9*
COc1ccc2c(c1)[n+](=O)c(C(C)=O)c(C)n2[O-]	i	-0.9	6.5	-10.5	6.5
CN1C(=O)N(C)C2(c3ccccc3)NNC(N)=NC12c1ccccc1 (stereo not drawn)	i	-2.7	-2.4	-18.5	-6.5
Nc1c(C(=O)C2CC2)sc2nc(-c3cccs3)cc(C(F)(F)F)c12	i	?	94.4*	-111.3	i
Nc1c(/C=C2/C=CC(=O)C(O)=C2)c(=O)nc2sc(CC(=O)N3CCCCC3)nn12	+	?	68.9*	/	-50.5
CCc1nc2ccc(C(=O)N(C)Cc3ccco3)cn2c1N(CC)C(=O)NCCc1ccccc1	/	/	/	/	13.0
O=C(O)c1ccc(Nc2nc(-c3cc4ccccc4oc3=O)cs2)cc1O	i	-9.2	50.9*	-2.5	-51.2
Cc1c(O)nc(SCC(=O)Nc2ccc3c4c(cccc24)CC3)n(-c2ccc(F)cc2)c1=O	i	1.8	39.2	13.2	40.0*
CC(=O)Nc1ccc(Nc2nc(-c3cc4ccccc4oc3=O)cs2)cc1	i	0.7	-6.4	/	-59.6
SMILES	PABP FP inh	MEX-5 binding	eIF4H FP inh	EBV gp42 inh	MLLE-PAM2 inh
COc1cc(/C=N/Nc2nc(=O)[nH]nc2C)ccc1O	i	?	2.5	-2.4	-13.6
Cc1ccc(-c2ccc(CN3C(CC(C)C)C(=O)N(Cc4cn(CC5CCCCC5)nn4)CCS3(=O)=O)cc2)cc1 (stereo not drawn)	/	/	/	/	-8.2
COCCSc1ccccc1C(=O)N1CCCC(C)C1 (stereo not drawn)	i	-0.7	-5.5	-10.9	4.5
O=S(=O)(c1ccc(Br)cc1Cl)N1CCN(CCO)CC1	i	-0.7	-12.3	-0.3	2.4
CC(=O)c1sc2nc(-c3cccs3)ccc2c1N	i	-10.2	9.3	35.4	21.6
CCOc1ccccc1-n1c(=S)sc2c(=O)n(-c3ccc(C)cc3)c(=S)[nH]c21	+	-0.8	+	-14.4	21.0
CCc1nc2ccc(C(=O)NCc3ccc4c(c3)OCO4)cn2c1N(CCC(C)C)CCN(C)C	/	/	/	/	17.1
CC(C)c1ccc(C(=O)N2CCCC(c3cc(C(=O)Nc4ccc5c(c4)OCO5)no3)C2)cc1 (stereo not drawn)	/	/	/	/	5.5
O=C(O)c1c2c(nc3ccccc13)/C(=C/c1ccc(OC(F)F)cc1)CCC2	i	-1.6	9.4	/	6.3
CCCCNC(=O)c1ccc2nc(CC)c(N(CC)CCN(C)C)n2c1	/	/	/	/	6.0
CCOC(=O)c1cc2c(ccn2C)n1CC(=O)N(Cc1ccccc1)c1ccc(F)cc1	i	-0.5	-5.4	-0.3	1.5
COc1ccc(CN2CCN(c3nc4ccccc4s3)CC2)cc1	i	4.8	-7.4	/	-6.1
CC1(C)OC(=O)C(=C2CCCN2)C(=O)O1	+	2.0	+	-7.2	12.2
CC(=O)c1c(C)cc(C)c(CSc2nc(C)cc(=O)[nH]2)c1C	i	-1.9	-13.2	-7.5	43.9*
CCc1ccc(C(=O)NC(=S)Nc2ccc(N3CCOCC3)cc2)cc1	i	0.4	-1.1	-3.4	39.5*
N#Cc1cnc2nc1NCCCCCCC2	/	/	/	/	-13.3
O=C(NCc1ccc(F)cc1)c1[nH]c(C(F)(F)F)nc1-c1ccccc1	/	/	/	/	11.1
COc1cccc2cc(-c3nc(-c4cccs4)cs3)c(=O)oc12	i	-23.5	17.8	27.5	40.7
Cc1cc2cc(CNC(=S)Nc3ccc(OC(F)F)cc3)ccc2n1C	+	-0.1	74.8*	-2.6	39.3*
O=C(O)CC1Sc2ccccc2NC1=O (stereo not drawn)	i	1.8	1.9	-16.2	16.6
O=C(CCN1CCC2CCC(C2)C1)c1ccccc1 (stereo not drawn)	/	/	/	/	42.4*
CCOC(=O)/C=C(\C)Sc1cc(O)c2ccccc2c1O	i	/	16.1	-20.6	61.6*
CC(=O)Nc1ccc2cnn(C(C)=O)c2c1	/	/	/	/	-4.5
CC(=O)C(Sc1nccc(-c2cccs2)n1)C(C)=O	i	3.3	3.2	-18.6	36.3*
CN(C)c1ccc(/C=c2/sc3n(c2=O)NC2(c4ccccc4)N(C)C(=O)N(C)C2(c2ccccc2)N=3)cc1 (stereo not drawn)	i	0.6	13.5	50.2*	/
COc1ccc(CCNC(=O)c2cc3c(=O)n4ccccc4nc3n(Cc3ccco3)c2=N)cc1OC	i	-0.4	87.0*	/	-1.8
COc1ccccc1NS(=O)(=O)c1cc(NC(=O)Nc2cccc(C)c2)ccc1N1CCCCC1	i	-2.0	6.5	4.5	38.1*
COc1ccccc1CN1CCNC(=O)C1CC(=O)N(C)C1CCOCC1 (stereo not drawn)	/	/	/	/	-1.2
N#C/C(=C\c1cn(CC(=O)N2CCCC2)c2ccccc12)C(=O)NCc1ccc2c(c1)OCO2	i	0.8	-9.6	-22.2	10.8
Cc1ccc(S(=O)(=O)N2C[C@H]3C(=O)C[C@@H](c4ccccc4)N(S(=O)(=O)c4ccc(C)cc4)[C@H]3C[C@H]2c2ccccc2Cl)cc1	/	/	/	/	6.0
